Inconclusive results are not listed. A call without a number means that no potency is given here. Activity calls are given as the source filed them. Calls follow the shape of the dose curve; as a rule, active = well fitted inhibition curve with a large enough effect; inconclusive = small, poorly fitted or top-dose-only effect; inactive = flat fitted curve, though single readings scatter.
Assay: P-glycoprotein substrates identified in KB-8-5-11 adenocarcinoma cell line, qHTS therapeutic library screen (AID 1346987); also: nearly all actives have a fitted effect of over 65% in size
Settings: KB-8-5-11 (P-gp overexpressing) viability, CellTiter-Glo, 72 h; series mostly up to 44.5 µM
Procedure, shortened: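 KB-8-5-11, a colchicine-selected P-gp-overexpressing KB-3-1 subline, was grown without colchicine for the assay. Cells were seeded at 500 cells/well, dosed in concentration-response and incubated 72 h at 37 degree C, 5% CO2. Viability was read by CellTiter-Glo luminescence.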
Potency is read from the fitted curve at half-maximal effect.

Structure (SMILES) | Potency | activity change, negative = cytotoxicity
COc1ccccc1C(=O)Nc1cc2c(cc1N1CCCC1)n(C)c(=O)n2C | 18.4 µM (active) | –
C=CC(C)(O)CC/C=C(/C)COC(=O)C(C)C1CCC(C)(C=C)O1 (centres undefined) | inactive | –
CC1OC(OC2C(O)COC(O[C@@H]3[C@@H](O)[C@@H](O)[C@H](OC4C(OC(=O)[C@]56CCC(C)(C)CC5C5=CCC7[C@@]8(C)C[C@H](O)[C@H](OC9OC(CO)C(O)C(O)C9O)[C@@](C)(CO)C8[C@H](O)C[C@@]7(C)[C@]5(C)CC6)OCC(O)C4O)O[C@H]3C)C2O)C(O)C(O)C1O (some centres undefined) | – | -5.97% [at 9.29 µM] (inactive)
OC1CCC(Nc2nc(-c3ccccc3)nc3[nH]ccc23)CC1 (centres undefined) | inactive | –
CC(=O)N[C@@H](C=O)[C@H](O)[C@H](O)[C@@H](O)CO | inactive | –
O=C(Nc1nnc(-c2ccc3c(c2)OCCO3)o1)C1CCCCC1 | inactive | –
CCc1cc2c(cc1CC)CC(NCC(O)c1ccc(O)c3[nH]c(=O)ccc13)C2 (centres undefined) | inactive | –
Cc1cccc(C#Cc2cc(F)cc(C#N)c2)n1 | inactive | –
CC/C=C\CC1C(=O)C=CC1(CCCCC1CCC(=O)O1)OC(C)=O (centres undefined) | inactive | –
COc1cc2nc(N3CCN(C(=O)c4ccco4)C4CCCCC43)nc(N)c2cc1OC (centres undefined) | 14.6 µM (active) | –
Cc1nnc(C[C@@H]2C=C(c3ccc(Cl)cc3)c3ccccc3-n3c(C)nnc32)o1 | 2.59 µM (active) | –
CC(=O)O[C@@H]1C[C@@]23C[C@@]24CC[C@H](O[C@@H]2OC[C@H](O)[C@H](O)[C@H]2O)C(C)(C)[C@@H]4CC[C@H]3[C@]2(C)[C@@H](O)C34O[C@H](C[C@@H](C)[C@@H]3[C@@]12C)[C@@H](C(C)(C)O)O4 | inactive | –
CC(=O)N[C@H]1[C@H](O[C@H]2CC[C@@]3(C)C(CC[C@]4(C)C3CC=C3C5CC(C)(C)CC[C@]5(C(=O)O)C(O)C[C@]34C)C2(C)C)O[C@H](CO[C@@H]2O[C@H](C)[C@H](O)[C@H](O)[C@H]2O[C@@H]2OC[C@@H](O)[C@H](O)[C@H]2O)[C@@H](O)[C@@H]1O (some centres undefined) | – | -2.51% [at 9.29 µM] (inactive)
O=C(Nc1cnc(Cl)nc1)c1ccc(F)c(F)c1 | inactive | –
CC(=O)OC1C(OC(=O)c2ccccc2)C2C(C)(C)CCC(OC(C)=O)C2(C)C23CCC(C)(C2)C(=O)CC13 (centres undefined) | inactive | –
COc1cc(-c2cn(C3CCc4c(F)cccc4N(CC(F)(F)F)C3=O)nn2)ccc1-n1cnc(C)c1 (centres undefined) | inactive | –
Cc1cc(N2CCOCC2)ccc1Nc1nc(NC2CCCCC2)c2[nH]cnc2n1 | 1.3 µM (active) | –

Structure (SMILES) | Potency | activity change, negative = cytotoxicity
COc1ccc(C2(CNC(=O)c3ccc(NC(=O)c4ccco4)cc3)CCOCC2)cc1 | inactive | –
Cc1cc(N2CCN(C(=O)Oc3ccc(-c4ccccc4)cn3)CC2)c2ccccc2n1 | 14.6 µM (active) | –
Cc1cc2sc(NC(=O)Cc3ccccc3)nc2cc1Cl | inactive | –
COC1CCN(c2cccc(-c3cc(NC(C)=O)nc(-n4nc(C)cc4C)n3)n2)CC1 | 20.6 µM (active) | –
COc1c(CCC(=O)O)cccc1O[C@@H]1O[C@H](CO)[C@@H](O)[C@H](O)[C@H]1O | inactive | –
OC1C=C2C3CN(Cc4cc5c(cc43)OCO5)C2CC1O (centres undefined) | 13 µM (active) | –
CCc1c[nH]c2ncnc(N3CC[C@](N)(CNC(=O)c4ccc(F)cc4F)C3)c12 | inactive | –
CCC/C=C\C=C/CCc1cc(O)c([C@@H]2O[C@H](CO)[C@@H](O)[C@H](O)[C@H]2O)c(O)c1C(=O)OC | inactive | –
CN(c1ccc(NC(=O)Nc2ccccc2)cc1)S(=O)(=O)c1cnn(-c2ccc(F)cc2)c1 | 11.6 µM (active) | –
O=C(Nc1ccc(-c2ccc(Cl)c(Cl)c2)cc1)C1=C(O)c2ccccc2S(=O)(=O)N1 | inactive | –
Fc1ccc(-c2cncc(CN3CCN(c4cccc5c4OCCO5)CC3)c2)cc1 | inactive | –
c1ccc(-c2ccc(CNc3nc(-c4ccccn4)nnc3-c3ccccc3)cc2)cc1 | 4.61 µM (active) | –
O=C(Nc1ccnc(NC(=O)C2CC2)c1)c1c(Cl)cccc1Cl | 8.2 µM (active) | –
C/C1=C/CCC2=CC(OC2=O)C(C)(C)/C=C/C1=O (centres undefined) | 3.26 µM (active) | –
Fc1ccc(-c2nc(C3CCNCC3)sc2-c2ccnc(NC3CC3)n2)cc1 | 13 µM (active) | –
C#CCCCn1cc(-c2cccc3c2N[C@H](C)CC(=O)N3)cn1 | 1.46 µM (active) | –
COc1ccccc1-c1ccc(-c2cn(C(=O)N3CCCCC3Cc3ccccc3)nn2)cc1 (centres undefined) | inactive | –
